Screening data as filed in PubChem BioAssay.
Only some compounds are listed: those with a hit (about 3.8% of all), similar ones and a draw of the others.
PAFAH2 inh = PAFAH2 enzyme inhibitors, primary screen, biochemical, fluorescence polarization, human; recombinant PAFAH2, FP-rhodamine activity probe; inhibition, % at 3.39 µM; 340,000 compounds, 0.99% hits; AID 492956, 2010;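 active = inhibition above the mean over all tested compounds plus 3 SD, cut at about 30% in these data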;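 note: inhibitors block probe labeling of enzyme so polarization drops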
PAFAH1B2 inh = PAFAH1B2 enzyme inhibitors, primary screen, biochemical, fluorescence polarization, human; recombinant PAFAH1B2, FP-rhodamine activity probe; 340,000 compounds, 1.2% hits; Platelet-activating factor acetylhydrolase IB subunit alpha2 (Homo sapiens), P68402; inhibition, % at 3.39 µM;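 active = inhibition above the mean of all tested compounds plus 3 SD, cut at about 24% in these data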
Target sequence (P68402 whole entry, looked up): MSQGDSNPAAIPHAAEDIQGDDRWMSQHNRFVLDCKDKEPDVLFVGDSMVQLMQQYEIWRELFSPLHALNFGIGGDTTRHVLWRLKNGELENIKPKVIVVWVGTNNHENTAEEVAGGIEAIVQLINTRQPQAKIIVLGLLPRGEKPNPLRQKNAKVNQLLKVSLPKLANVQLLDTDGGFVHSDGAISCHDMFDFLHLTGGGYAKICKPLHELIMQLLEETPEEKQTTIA
PAFAH1B3 inh = PAFAH1B3 enzyme inhibitors, primary screen, biochemical, fluorescence polarization, human; Platelet-activating factor acetylhydrolase IB subunit alpha1 (Homo sapiens), Q15102; recombinant PAFAH1B3, FP-rhodamine probe; inhibition, % at 3.39 µM; 340,000 compounds, 0.28% hits;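 active = inhibition above the screen-wide average of all tested compounds plus 3 SD, cut at about 25% in these data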
Target sequence (Q15102 whole entry, looked up): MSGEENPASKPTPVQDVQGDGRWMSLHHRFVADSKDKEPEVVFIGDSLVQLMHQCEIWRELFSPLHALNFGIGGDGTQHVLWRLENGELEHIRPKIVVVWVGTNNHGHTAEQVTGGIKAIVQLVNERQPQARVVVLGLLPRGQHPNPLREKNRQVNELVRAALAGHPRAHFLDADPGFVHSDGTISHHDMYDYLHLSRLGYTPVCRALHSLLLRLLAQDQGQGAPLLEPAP
pPAFAH FP inh = pPAFAH enzyme inhibitors, primary screen, biochemical, fluorescence polarization, human | recombinant pPAFAH, FP-rhodamine probe fluorescence polarization | inhibition, % at 3.39 µM | 330,000 compounds, 1.5% hits | Platelet-activating factor acetylhydrolase (Homo sapiens), Q13093 | AID 463082, 2010;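 active = inhibition above the mean inhibition across the screen plus 3 SD, cut at about 25% in these data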;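 note: inhibitors block binding of the rhodamine activity-based probe so polarization drops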
Pemphigus Ab inh = inhibitors of pemphigus antibody binding to DSG3, primary screen, biochemical, bead-based, flow cytometry, scFv-GFP. Desmoglein-3 (Homo sapiens), P32926. DSG3-coupled beads, scFv-anti-DSG3-GFP binding; hits give low values. binding (percent of control), % at 10 µM. 310,000 compounds, 0.48% hits;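 active = binding more than 3 SD below its plate's average and above zero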;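 note: hits lower antibody fragment binding to DSG3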
M18AAP inhibitor = PfM18AAP inhibitors, malaria aminopeptidase, primary screen, biochemical, QFRET, recombinant enzyme; M18 aspartyl aminopeptidase (Plasmodium falciparum 3D7); H-Glu-NHMec fluorogenic cleavage; inhibition, % at 7.35 µM; 290,000 compounds, 1.2% hits;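 active = inhibition above the campaign mean inhibition over all tested compounds plus 3 SD, cut at about 28% in these data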
Hits are given with their value; . = inactive; ? = inconclusive; / = not tested or not shown.

SMILES | PAFAH2 inh | PAFAH1B2 inh | PAFAH1B3 inh | pPAFAH FP inh | Pemphigus Ab inh | M18AAP inhibitor
COc1ccccc1Nc1ccc([N+](=O)[O-])cc1N | . | . | . | . | . | 31
NC(=O)c1ccc(NC(=O)c2cccc3c2OCCCO3)cc1 | / | / | / | . | . | .
CCC(CC)c1nnc(NC(=O)c2cc(C(=O)OC)cc([N+](=O)[O-])c2)s1 | . | . | . | . | . | 30
Clc1ccc(-c2nc3cnccn3c2Nc2ccc3c(c2)OCO3)cc1 | . | . | . | . | . | 31
CN(C)S(=O)(=O)c1cccc(NC(=O)COC(=O)c2c[nH]c(=O)[nH]c2=O)c1 | . | . | . | . | . | .
COc1ccc(CNC(=O)C[C@@H]2C[C@H]3c4cc(NC(=O)NC5CCCC5)ccc4O[C@H]3[C@H](CO)O2)cc1 | / | / | / | / | . | /
CCc1ccc(NC(=O)C2CCN(S(=O)(=O)c3ccc4c(c3)CC(C)N4C(C)=O)CC2)cc1 (stereo unspecified) | . | . | . | . | . | .
O=C(NC1CC1)c1cc(-c2ccccn2)nc2ccccc12 | . | . | . | . | / | .
Cc1ccc(S(=O)(=O)Nc2nc(-c3ccccc3)cs2)cc1 | . | . | . | . | . | .
CCN(CC)S(=O)(=O)c1ccc(C(=O)NC(C)(C)C)cc1 | . | . | . | . | . | .
C#CCN(C(=O)c1cc(COc2cccc(C(F)(F)F)c2)on1)C1CCCCC1 | . | . | . | . | . | .
Cc1occc1C(=O)O/N=C(\N)c1ccc(Cl)cc1 | . | 34.4 | . | . | . | .
CC(C)(C)c1ccc(OCCC(=O)OCC(=O)NCc2ccccc2)cc1 | . | . | . | 26 | . | /
Cc1ccc(CCNC(=O)C2CCN(S(=O)(=O)c3ccc4c(c3)CCC(=O)N4)CC2)cc1 | . | . | . | . | 77 | .
O=C1c2ccccc2C(=O)C12OC2c1cccc2ccccc12 (stereo unspecified) | . | . | 65 | . | . | .
CCCc1nc2c(=O)n(C)c(=O)nc-2n(C)n1 | 60 | 36 | 78 | / | / | .
Cc1cc(C)cc(-n2ncc3c2CCCC3NC(=O)CCN2CCCC2=O)c1 (stereo unspecified) | . | . | . | . | . | .
Oc1ccc(/C=N/Nc2nc(-c3cccnc3)nc3ccccc23)c(O)c1 | . | . | . | 25 | 78 | 30
CCCCCCN1C[C@H](n2cc(-c3ccc(F)cc3)nn2)[C@@H](O)C[C@@H]1c1ccc(C)cc1 | / | / | / | / | . | /
CCC(=O)N1CCc2cc(S(=O)(=O)NC(Cc3ccccc3)C(=O)O)ccc21 (stereo unspecified) | . | . | . | 28 | . | .
COc1ccc2[nH]c(C)c(CCNC(=S)Nc3cc(C)ccc3C)c2c1 | . | . | . | . | -16 | .
COc1ccc(CN(C)C(=O)CCNS(=O)(=O)c2ccccc2)c(OC)c1 | / | / | / | / | . | /
O=C1NCCOC(=O)[C@H](Cc2ccc(F)cc2)C/C=C\C[C@H]1CC(=O)N(CCO)Cc1ccccc1 | . | 30.3 | . | . | . | /
CCSc1ccccc1-c1nc(-c2ccncc2)no1 | . | . | . | . | 70.2 | .
O=C(NCCc1ccccc1F)C1CC(=O)N(c2cccc(C(F)(F)F)c2)C1 (stereo unspecified) | . | . | . | / | . | /
SMILES | PAFAH2 inh | PAFAH1B2 inh | PAFAH1B3 inh | pPAFAH FP inh | Pemphigus Ab inh | M18AAP inhibitor
CCn1c(SCC(=O)Nc2oc(-c3ccccc3)c(-c3ccccc3)c2C#N)nnc1-c1ccco1 | . | 25 | . | . | . | .
N#Cc1c(CSCC(=O)O)cc(=O)n2c1[nH]c1ccccc12 | . | . | . | 26.6 | . | .
Cc1cccc(-n2c(SCc3cc(=O)n4ccsc4n3)nc3ccccc32)c1 | . | . | . | 26 | / | .
OCCCNc1cc(-c2ccccc2)nc2cc(-c3ccc(F)cc3)nn12 | . | 26.2 | . | . | . | .
COc1ccc(NC(=O)CN(C)C(=O)c2ccc3[nH]c4c(c3c2)CC(C)CC4)cc1 (stereo unspecified) | . | . | . | . | . | /
Cn1cccc1C(=O)OCC(=O)Nc1cc(C(C)(C)C)nn1-c1ccccc1 | . | . | . | 29 | . | .
COC(=O)C1=C(C)N(CCCC(=O)O)C(=O)NC1c1cc2c(cc1[N+](=O)[O-])OCO2 (stereo unspecified) | . | . | . | 30 | . | .
COc1ccc(OC)c(CN2CCN(c3ccc(S(=O)(=O)N4CCCC4)cn3)CC2)c1 | . | . | . | . | ? | /
O=S(=O)(CCSc1ccc(C(F)(F)F)cn1)c1ccc(Cl)cc1 | . | . | . | . | / | .
COc1ccc(/C=N/OC/C(O)=C(\C#N)c2nc3ccccc3[nH]2)cc1 | . | . | . | . | . | .
CC(C(=O)Nc1ccccc1-c1ccccc1)N1CCN(S(=O)(=O)c2ccccc2)CC1 (stereo unspecified) | . | 31 | . | . | . | .
COc1ccc(CCNc2oc(COc3ccc(Br)cc3)nc2C#N)cc1OC | . | 28 | . | . | . | .
O=C(NCCc1ccccc1)C1CCCN1C(=O)Nc1ccccc1 (stereo unspecified) | . | . | . | . | . | .
COc1ccc(-n2nc([N+](=O)[O-])c(=NCCC3=CCCCC3)n2O)cc1 | . | . | . | . | / | .
CCOCCCNC(=O)Cc1c(C(=O)O)[nH]c2ccc(Cl)cc12 | . | 30 | . | . | . | .
CCc1nnc(N/N=C/c2c(C)[nH]c3ccccc23)n1N | . | . | . | . | . | 54
Cc1ccc(N(CC(N)=O)C2SC(=O)N(Cc3ccccc3)C2=O)cc1 (stereo unspecified) | . | 26 | . | . | . | .
C[C@@H]1CN([C@H](C)CO)C(=O)CCCn2nncc2CO[C@H]1CN(C)C(=O)c1ccc2ccn(C)c2c1 | / | / | / | / | . | /
COC(=O)C(=C/C=C/N1CCOCC1)C(=O)OC | / | / | / | 25 | / | .
Cc1ccc(CNC(=O)Cn2cccc2C(=O)c2ccccc2C)cc1 | . | 26.6 | . | . | . | .
O=C(COc1ccc(F)cc1)NCCNC(=O)COc1ccc(F)cc1 | . | . | . | . | . | /
CCc1cc(C(=O)O)c(NC(=O)/C=C/c2ccc(OC)c(OC)c2)s1 | . | 25 | . | . | . | .
O=C(NNC(=S)NC(=O)c1ccc(Br)cc1)c1cccc([N+](=O)[O-])c1 | . | . | . | . | . | .
CCN1CCC(N2CCN(c3ccccc3OC)CC2)CC1 | . | . | . | . | . | .
C[C@H]1CN([C@@H](C)CO)C(=O)Cc2cc(NC(=O)C3CC3)ccc2O[C@H]1CN(C)Cc1ccc(C(=O)O)cc1 | . | . | . | . | . | /
Nc1nc(SCC(=O)Nc2ccc(OCc3ccccc3)cc2)n[nH]1 | . | . | . | . | . | .
O=C(Nc1ccc(F)cc1)Nc1ccc(N2CCCC2)c(S(=O)(=O)Nc2ccccc2Cl)c1 | . | . | . | 25 | / | .
CSc1sc(-c2n[nH]c(=S)n2C)c2c1C=CCC2 | . | . | . | . | . | .
